Measured values published in PubChem BioAssay (NCATS).
Several values for one entry are separate records, joined by “and”; a condition that tells them apart may be missing. Equal entries are not always repeated. Records with an inconclusive call do not appear. Activity calls are given as the source filed them. Unless noted, the call rests on the fitted dose curve; in most records, active means well fitted curve in the direction sought with a large enough effect; inconclusive means small, poorly fitted or top-dose-only effect, or another doubt; inactive means no such curve, though single readings can be large; an effect the other way counts as inactive or inconclusive.

Tests used:
[1] = Cell Viability - BJ (AID 421; calls by dose curve;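 further: potency means the concentration at half of the fitted maximal effect; cells exposed to compound for 40 hours at 37 °C before readout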); details: BJ fibroblast viability, qHTS
Procedure, shortened: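 Cytotoxicity as drop in intracellular ATP (CellTiter-Glo, 20 min RT) after 40 hr compound exposure of BJ fibroblasts at 37 °C. Titrations scaled between DMSO and 100 uM tamoxifen, Hill-fitted for AC50.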

[2] = Cell Viability - Mesenchymal (AID 546); details: mesenchymal cells viability, qHTS; series mostly up to 91.7 µM;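 further: cells exposed to compound for 40 hours before reading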
Procedure, shortened: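 Human kidney mesenchymal cells from normal renal glomeruli, 1000 cells/well, rested 5 hr at 37 °C, then treated 40 hr at 37 °C in complete medium. Cellular ATP read by CellTiter-Glo luminescence; AC50 from Hill-equation fits.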

[3] = Cellular Toxicity (caspase-3) HepG2 (AID 654); details: HepG2 caspase-3 activation, luminescence, 0% = DMSO only, 100% = tamoxifen; series mostly up to 92.2 µM;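 further: cells exposed to compound for 16 hours before reading; 0% = DMSO alone and 100% = caspase signal from 100 µM tamoxifen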
Procedure, shortened: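 Cells plated 5 hr at 37 °C, compound added, incubated 16 hr at 37 °C. Caspase-Glo 3/7 reagent followed, 20 min at room temperature, then luminescence read. Activation scored as signal increase; AC50 from Hill fit.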

[4] = Cellular Toxicity (caspase-3) HUV-EC-C (AID 656); details: HUV-EC-C cells, caspase-3 activation (apoptosis), vehicle = 0, 100 µM tamoxifen = 100%; series mostly up to 92.2 µM
Procedure, shortened: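 Luminescent caspase-3/7 activation (aminoluciferin substrate cleavage) in HUV-EC-C cells after 16 hr compound exposure, 37°C. Signal normalized to DMSO basal and 100 uM tamoxifen as 100%; AC50 from concentration-response fitted with the Hill equation.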

[5] = Cellular Toxicity (caspase-3) BJ (AID 658); details: BJ fibroblasts, luminescence, normalized: DMSO 0%, staurosporine 100%; series mostly up to 91.7 µM;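 further: cells exposed to compound for 16 hours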
Procedure, shortened: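 BJ human foreskin fibroblasts, 1000 cells/well, treated 16 hours at 37 °C in complete medium; caspase 3/7 activity by Caspase-Glo luminescence after 1 hr at room temperature. Normalized to DMSO and 10 uM staurosporine; AC50 from Hill fits.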

[6] = Cellular Toxicity (caspase-3) MRC-5 (AID 659); details: MRC-5 cells, luminescence, normalized: DMSO 0%, 10 µM staurosporine 100%; series mostly up to 91.7 µM
Procedure, shortened: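 MRC-5 human normal lung fibroblasts, 1500 cells/well, treated 16 h at 37 °C in complete medium. Caspase 3/7 measured by Caspase-Glo luminescence after 1 h at room temperature. Normalized to DMSO and 10 uM staurosporine; AC50 from Hill fit.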

[7] = Cellular Toxicity (caspase-3) SK-N-SH (AID 661); details: SK-N-SH caspase-3 activation, qHTS; series mostly up to 91.7 µM;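 further: cells exposed to compound for 16 hours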
Procedure, shortened: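 Human neuroblastoma SK-N-SH, 1500 cells/well, 5 hr pre-incubation, then compound 16 hr, 37 °C. Caspase-Glo 3/7 reagent, 1 hr RT, luminescence. Norm. to DMSO/10 uM staurosporine; Hill-fit AC50.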

[8] = Cellular Toxicity (caspase-3) Hek293 (AID 664); details: HEK293 caspase-3 activation, DMSO = 0%, 100 µM tamoxifen = 100%; at 92.2 µM (top of the series);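 further: cells exposed to compound for 16 h at 37 °C before readout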
Procedure, shortened: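 Cells plated, 5 hr at 37 °C; compounds added; 16 hr at 37 °C; Caspase-Glo 3/7 reagent, 20 min RT; luminescence read. Activation expressed relative to DMSO and 100 uM tamoxifen, AC50 by Hill model.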

[9] = MultiTox-Fluor Cytotoxicity Assay - LYMP1-001 - Dead Cells (AID 946); details: LYMP1-001 lymphoblastoid cells, dead-cell protease fluorescence; series mostly up to 92.2 µM
Procedure, shortened: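 Cytotoxicity as increased dead-cell protease fluorescence (bis-AAF-R110, 485/520 nm), read 60 min after MultiTox-Fluor reagent. Human lymphoblastoid line exposed 16 h; Hill-fitted AC50, with DMSO as 0% and 15 uM tetraoctylammonium bromide as 100%.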

[10] = Cell Viability - LYMP1-002 - Assay at 16 hr (AID 948); details: LYMP1-002 lymphoblastoid cell viability; series mostly up to 92.2 µM;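 further: 0% = DMSO alone and full effect = 92 µM tetraoctylammonium bromide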
Procedure, shortened: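 LYMP1-002 human lymphoblastoid cells, 2500/well; 5 hr 37 C; cpd 16 hr 37 C; CellTiter-Glo 30 min RT; luminescence (ATP). Concentration-response, Hill-fit AC50. Pos ctrl tetraoctylammonium bromide.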

[11] = MultiTox-Fluor Cytotoxicity Assay - LYMP1-002 - Live Cells (AID 955); details: LYMP1-002 lymphoblastoid live-cell protease fluorescence viability; series mostly up to 46.1 µM;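 further: cells exposed to compound for 16 hours; on the % scale 0 is the no-effect control and ±100 the full control effect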
Procedure, shortened: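 Read-out is live-cell protease activity (cell-permeant GF-AFC substrate, fluorescence Ex/Em=405/510), where a decrease indicates acute toxicity. Human lymphoblastoid cells were treated 16 hours at 37 C in a concentration series, and AC50 values came from standard Hill modelling.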

[12] = MultiTox-Fluor Cytotoxicity Assay - LYMP1-003 - Dead Cells (AID 961); details: LYMP1-003 lymphoblastoid cells, dead-cell protease fluorescence; series mostly up to 92.2 µM; further: nearly all actives have a fitted effect of over 70% in size
Procedure, shortened: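 Dead-cell protease release, detected as bis-AAF-R110 fluorescence at 485/520 nm, was measured in LYMP1-003 cells after 16 h compound treatment at 37 C. AC50 values came from Hill-modeled qHTS curves normalized to DMSO (0%) and 15 uM tetraoctylammonium bromide (100%).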

[13] = MultiTox-Fluor Cytotoxicity Assay - LYMP1-003 - Live Cells (AID 962); details: LYMP1-003 lymphoblastoid cells, MultiTox-Fluor live-cell protease fluorescence; series mostly up to 92.2 µM;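 further: cells exposed to compound for 16 hours at 37 °C; 0% = DMSO only and full loss = 92 µM tetraoctylammonium bromide; cytotoxic hits lower the live-cell protease signal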
Procedure, shortened: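 qHTS, 1536-well; 2500 cells/well LYMP1-003; 5 hr 37 C settle; cpd 16 hr 37 C; MultiTox-Fluor reagent 60 min RT; live-cell protease fluor. 405/510; Hill-fit AC50; tetraoctylammonium bromide pos. ctrl.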

[14] = Cell Viability - LYMP1-003 - Assay at 24 hr (AID 963); details: LYMP1-003 lymphoblastoid cell viability; series mostly up to 92.2 µM;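 further: plate controls were DMSO only for no effect and tetraoctylammonium bromide positive control for full effect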
Procedure, shortened: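 Cells seeded at 2500/well, 5 hr at 37 C; compounds added; 24 hr at 37 C; CellTiter-Glo added, 30 min room temperature; luminescence read. Decrease in ATP taken as cytotoxicity, AC50 from Hill modelling.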

[15] = Cell Viability - LYMP2-003 (AID 965); details: LYMP2-003 lymphoblastoid cell viability; series mostly up to 92.2 µM;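 further: cells exposed to compounds for 24 h before reading; 0% = DMSO only and full effect = 92 µM tetraoctylammonium bromide; nearly all actives have a fitted effect of over 50% in size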
Procedure, shortened: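 CellTiter-Glo luminescence (cellular ATP) after 24 h compound exposure at 37 C in complete medium; 2500 cells/well, 5 h settling beforehand. Concentration-response fitted to standard Hill equation for AC50. Tetraoctylammonium bromide served as positive control.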

[16] = Cell Viability - LYMP2-025 (AID 976); details: LYMP2-025 lymphoblastoid cell viability; series mostly up to 92.2 µM;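 further: plate controls were DMSO only for no effect and tetraoctylammonium bromide control for full effect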
Procedure, shortened: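 Seed 2500 LYMP2-025 cells/well; 5 hr at 37 C; add compound; 24 hr at 37 C; add CellTiter-Glo; 30 min RT; read luminescence. AC50 from Hill-modelled concentration-response.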

[17] = Cell Viability - LYMP2-016 (AID 984); details: LYMP2-016 lymphoblastoid cell viability, qHTS; series mostly up to 92.2 µM;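 further: cells exposed to compound for 24 hours at 37 °C; on the % scale 0 is the no-effect control and ±100 the full control effect; nearly all actives have a fitted effect of over 55% in size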
Procedure, shortened: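 qHTS, 1536-well: 2500 LYMP2-016 cells/well, 5 hr 37 C, compound added, 24 hr 37 C, CellTiter-Glo 30 min RT, luminescence. Tetraoctylammonium bromide positive control. AC50 via Hill fit.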

[18] = Cell Viability - LYMP2-026 (AID 989); details: LYMP2-026 lymphoblastoid cell viability, qHTS; series mostly up to 92.2 µM; further: on the % scale 0 is the no-effect control and ±100 the full control effect; nearly all actives have a fitted effect of over 50% in size
Procedure, shortened: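 Luminescent ATP signal (CellTiter-Glo, 30 min room temperature) measures viable lymphoblastoid cells after 24 hr compound treatment at 37 C. Decreased ATP reflects acute toxicity; AC50 values come from Hill-equation modeling.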

[19] = qHTS Assay for Identification of Small Molecule Inducers of Hypoxia Response (AID 2120; active means well fitted curve in the direction sought with a large enough effect in the signal ratio, with a control signal flat, not every such curve was filed as active; the % refers to the signal ratio; further: 0% is about no effect); details: hypoxia response reporter cells, beta-lactamase ratio readout; series mostly up to 104 µM
Procedure, shortened: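 ME-180 HRE-bla cells plated in Opti-MEM/0.5% dialyzed FBS, rested 4-5 h, then dosed with compound titrations by pin tool. After 17 h at 37 degrees C, CCF4 dye loaded 2.5 h at RT; 460/530 nm ratio gave %Activity and AC50.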

[20] = target: Peroxisome proliferator-activated receptor alpha (Homo sapiens) (UniProt Q07869); assay: qHTS assay for small molecule agonists of the peroxisome proliferator-activated receptor alpha (PPARalpha) signaling pathway (AID 651778); details: PathHunter PPARalpha complementation, chemiluminescence, 6 h; active compounds read high; further: % of control where 0% means no effect
Procedure, shortened: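 Enzyme-fragment complementation assay in which ligand-bound PPARalpha translocates and forms an active enzyme that generates chemiluminescence. Cells were plated overnight, exposed to compound for 6 hr at 37 C, and then given detection reagent for 60 min at room temperature.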

Sequence of Peroxisome proliferator-activated receptor alpha (Homo sapiens) (Q07869 whole entry, looked up, the tested form may be a part): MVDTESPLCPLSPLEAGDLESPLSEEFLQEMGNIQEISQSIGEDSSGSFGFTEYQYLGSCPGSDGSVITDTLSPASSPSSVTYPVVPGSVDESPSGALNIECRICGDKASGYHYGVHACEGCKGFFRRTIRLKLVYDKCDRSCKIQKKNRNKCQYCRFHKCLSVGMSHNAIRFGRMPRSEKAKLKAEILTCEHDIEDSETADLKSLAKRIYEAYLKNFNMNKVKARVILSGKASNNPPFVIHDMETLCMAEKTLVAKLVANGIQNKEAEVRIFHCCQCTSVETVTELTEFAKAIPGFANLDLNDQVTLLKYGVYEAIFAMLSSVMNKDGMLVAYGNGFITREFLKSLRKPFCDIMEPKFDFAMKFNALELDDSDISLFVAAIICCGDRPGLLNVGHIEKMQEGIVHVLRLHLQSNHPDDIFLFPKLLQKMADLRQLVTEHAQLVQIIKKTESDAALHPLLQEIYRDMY

C/C=C/C=O
inactive: Potency [1] > 92 µM | Potency [2] | outcome [3] | outcome [4] | outcome [5] | outcome [6] | Potency [7] | caspase-3 activation [8] -1.23% | outcome [9] | outcome [10] | outcome [11] | Potency [12] | outcome [13] | outcome [14] | Potency [15] | Potency [16] | Potency [17] | Potency [18] | Potency [19] | max response [20] 10%

CC(C)(COCC1CO1)COCC1CO1 (centres undefined)
inactive: Potency [1] > 92 µM | Potency [2] | outcome [3] | outcome [4] | outcome [5] | outcome [6] | Potency [7] | caspase-3 activation [8] 0.0543% | outcome [9] | outcome [10] | outcome [11] | Potency [12] | outcome [13] | outcome [14] | Potency [15] | Potency [16] | Potency [17] | Potency [18] | Potency [19] | max response [20] -0.497%

c1ccc(N=NNc2ccccc2)cc1
inactive: Potency [1] > 92 µM | Potency [2] | outcome [3] | outcome [4] | outcome [5] | outcome [6] | Potency [7] | caspase-3 activation [8] -0.924% | outcome [9] | outcome [10] | outcome [11] | Potency [12] | outcome [13] | outcome [14] | Potency [15] | Potency [16] | Potency [17] | Potency [18] | Potency [19] | max response [20] -1.28% and 2.45%

C(CCOCC1CO1)COCC1CO1 (centres undefined)
inactive: Potency [1] > 92 µM | Potency [2] | outcome [3] | outcome [4] | outcome [5] | outcome [6] | Potency [7] | caspase-3 activation [8] 0.467% | outcome [10] | outcome [11] | Potency [12] | outcome [13] | outcome [14] | Potency [15] | Potency [16] | Potency [17] | Potency [18] | Potency [19] | max response [20] -0.765%
